# MsrA act = activators of bovine methionine sulfoxide reductase A. purified bovine MsrA, absorbance read-out. activation, % at 10.6 µM. 360,000 tested, 0.3% active; in the data active = activation above about 7.5%
# rCAG RNA binder = binds r(CAG) RNA repeats. inhibition, % at 3 µM. 370,000 tested, 1.3% active. r(CAG) RNA repeat, TO-PRO-1 dye displacement fluorescence. AID 651821;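 active = inhibition above the plate cutoff, the mean of all test compounds on that plate plus 3 SD, cut at about 35% in these data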;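 also: higher means more dye released from RNA so lower well fluorescence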
# sPLA2-III inh = Inhibits HGIII-sPLA2 liposome hydrolysis, primary screen; 370,000 tested, 0.56% active; Q9NZ20; inhibition, % at 12.2 µM; AID 743126; QFRET BODIPY PC-A2 liposome hydrolysis, fluorescence;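 active = inhibition above mean plus 3 SD of compounds lying within the high and low control bounds, cut at about 19% in these data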
# Target sequence (Q9NZ20 whole entry, looked up): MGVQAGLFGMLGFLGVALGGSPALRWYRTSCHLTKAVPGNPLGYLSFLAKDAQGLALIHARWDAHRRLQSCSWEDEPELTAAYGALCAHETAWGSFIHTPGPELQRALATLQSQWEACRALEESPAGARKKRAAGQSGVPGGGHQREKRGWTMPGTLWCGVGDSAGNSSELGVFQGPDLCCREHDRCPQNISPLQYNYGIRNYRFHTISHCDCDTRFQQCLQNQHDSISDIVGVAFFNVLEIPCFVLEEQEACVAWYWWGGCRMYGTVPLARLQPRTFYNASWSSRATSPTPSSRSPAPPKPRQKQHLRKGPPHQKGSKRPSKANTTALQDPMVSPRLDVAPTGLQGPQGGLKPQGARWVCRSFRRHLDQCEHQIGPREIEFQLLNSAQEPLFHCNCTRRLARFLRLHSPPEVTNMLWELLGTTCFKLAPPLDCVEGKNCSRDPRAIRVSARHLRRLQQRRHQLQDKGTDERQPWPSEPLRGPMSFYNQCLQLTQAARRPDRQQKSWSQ
# MsrA inh = inhibits bovine methionine sulfoxide reductase A | purified bovine MsrA, absorbance read-out | inhibition, % at 15.5 µM | 360,000 tested, 0.75% active | AID 651718; in the data active = inhibition above about 4.5%
# sPLA2 confirm = human GIII-sPLA2 inhibition, confirmation | inhibition, % at 12.2 µM | recombinant hGIII-sPLA2, BODIPY PC-A2 QFRET fluorescence | 2,000 tested, 34% active | shares compounds with sPLA2-III inh;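 active = mean inhibition across triplicates above the hit cutoff set in the earlier primary screen, cut at about 19% in these data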
# BODIPY interf = 535nm fluorescence interference, HGIII-sPLA2 counter-screen; BODIPY FL product fluorescence interference, QFRET; 2,000 tested, 8.5% active; shares compounds with sPLA2-III inh; inhibition, % at 12.2 µM;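 active = average inhibition above the solvent-only control mean plus 3 SD, cut at about 6% in these data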
# 535nm interf DR = 535nm optical interference dose response, HGIII-sPLA2 counter-screen | IC50, µM | shares compounds with sPLA2-III inh | BODIPY FL product fluorescence interference, cell-free | 240 tested, under 10 active | AID 743455;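 active = IC50 at or below 10 µM; inactive = IC50 above 10 µM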
# Numbers stand for hits; . = inactive; / = no result given. The list is not random: actives were taken first. Their share in the collection is about 2.8%.
SMILES,MsrA act,rCAG RNA binder,sPLA2-III inh,MsrA inh,sPLA2 confirm,BODIPY interf,others
COc1cc(/C=C2/CC/C(=C/c3ccc(O)c(OC)c3)C2=O)ccc1O,.,.,.,.,/,/,
COCCNCc1cc(C)n(-c2cc(S(=O)(=O)N3CCOCC3)ccc2N2CCCC2)c1C,.,.,.,.,/,/,
CCC(=O)Nc1cccc(NC(=S)NC(=O)c2ccc(Cl)cc2Cl)c1,.,.,21,.,.,.,
Cc1nc2ccccc2n1CSc1ccccc1,.,.,21,.,.,.,
O=C(O)C1C2C=CC3(CN(c4cccc(C(F)(F)F)c4)C(=O)C13)O2 (stereo not drawn),.,.,.,.,/,/,
Cc1nc(SCC(=O)N2CCOCC2)c2c(=O)n(C)c(=O)n(C)c2n1,.,.,21,.,.,.,
Cc1ccc(C(=O)N/N=C\c2ccccn2)cn1,.,.,.,.,/,/,
COc1ccc(C2=NN(C(=O)/C=C/c3ccccc3)C(c3ccccc3)C2)c(OC(C)=O)c1 (stereo not drawn),.,.,.,.,/,/,
Cc1ccc(S(=O)(=O)NNC(=O)c2sc(=S)n(C)c2C)cc1,.,.,23,.,.,.,
CCc1nnc(NC(=O)CSc2nnc(-c3cc4ccccc4cc3O)n2CCOC)s1,.,.,.,.,/,/,
COc1ccc(CN(C(=O)c2cccs2)c2ccccc2C(=O)O)cc1,.,.,.,.,/,/,
CCCCCN=C(N)N/N=C/c1c[nH]c2ccc(OC)cc12,.,.,28,.,40,.,
O=C(NCc1ccco1)c1ccc(OCC2CCCO2)cc1 (stereo not drawn),.,.,.,.,/,/,
O=c1[nH]c(CSc2ncccn2)nc2c1cnn2-c1ccccc1,.,.,.,.,/,/,
CC(=O)NN1C(=O)/C(=C2/Sc3ccc(Cl)cc3N2C)SC1=S,.,.,20,.,.,.,
COc1cccc(-c2nc(CS(=O)(=O)CC(=O)NC3CCCCC3C)c(C)o2)c1 (stereo not drawn),.,.,.,.,/,/,
O=C(NCc1ccc(Cl)cc1)C(=O)NCC(c1ccco1)N1CCOCC1 (stereo not drawn),.,.,20,.,.,.,
O=C(CCCOc1ccccc1)Nc1ccc(Cl)cn1,.,.,.,.,/,/,
Cc1cccc(N2CN(Cc3cccnc3)CNC2=S)c1,.,.,19,.,.,.,
O=C(NCC1CCCO1)C(=O)NCC(c1ccco1)N1CCN(c2ccc(F)cc2)CC1 (stereo not drawn),.,.,21,.,.,.,
COc1ccc(C)cc1-n1c(SCC(=O)NCC2CCCO2)nc2c([nH]c3ccccc32)c1=O (stereo not drawn),.,.,.,.,/,/,
CCOC(=O)C(=NC(C)CC)NNc1cccc(C(F)(F)F)c1 (stereo not drawn),.,.,24,.,35,.,535nm interf DR=.
COc1cc(OC)cc(C(=O)NN2CCOCC2)c1,.,.,.,.,/,/,
O=C(c1ccc(S(=O)(=O)N2CCCC2)cc1)N1CCCCC1,.,.,.,.,/,/,
O=S(=O)(c1ccc(NC(=S)NN=Cc2ccccc2O)cc1)N1CCCCC1,.,.,26,.,33,9.8,
SMILES,MsrA act,rCAG RNA binder,sPLA2-III inh,MsrA inh,sPLA2 confirm,BODIPY interf,others
CN1c2ccccc2C(O)=C(C(=O)Nc2ccccc2)S1(=O)=O,.,.,.,.,/,/,
O=C(O)Cc1sc(N/N=C\c2ccncc2)nc1-c1ccccc1,.,.,26,.,.,.,
CC(=O)Nc1ccc(-c2ccnc3c2CC(C)(C(=O)NC(C)C)O3)cc1 (stereo not drawn),.,.,21,.,.,.,
C[C@H]1Cn2cnc(C(=O)N3CCN(c4ccccc4)CC3)c2C(=O)N1,/,.,.,.,/,/,
O=c1ccc(-c2nc3cc(Cl)ccc3n2Cc2ccccc2)c[nH]1,.,.,.,.,/,/,
Cc1ccc(OCCNc2ccc(C(F)(F)F)cc2[N+](=O)[O-])cc1,.,.,.,.,/,/,
NC(=O)c1oc2ccccc2c1NC(=O)c1ccco1,.,.,.,.,/,/,
CCCc1nnc2n1N=C(c1ccc(OC)c(OC)c1)CS2,.,.,20,.,.,.,
O=C(NNC(=S)Nc1cccc(Cl)c1)c1ccccc1OC(F)F,.,.,25,.,43,.,535nm interf DR=.
COCCCNC(=S)NNC(=S)NCCCOC,.,.,22,.,.,.,
COC(=O)c1ccc(C(=O)OC)c(NC(=S)N2CCC(N3CCCCC3)CC2)c1,.,.,.,.,/,/,
O=C(O)c1cc(-c2ccc(/C=C3/SC(=S)N(Cc4ccccc4)C3=O)o2)ccc1Cl,.,.,.,.,/,/,
Cc1c(C(=O)NCc2ccccc2CN2CCCC2)oc2c(F)cccc12,.,.,.,.,/,/,
O=C(NC(=S)Nc1ccc(S(=O)(=O)N2CCCCC2)cc1)c1cccs1,.,.,19,.,19,.,
COc1ccc(NS(=O)(=O)c2cc(N=Nc3c(O)[nH]c(=O)[nH]c3=O)ccc2OC)cc1Br,.,.,.,.,/,/,
O=C(NCCc1ccccc1)c1ccc(NCC2CCCO2)c([N+](=O)[O-])c1 (stereo not drawn),.,.,.,.,/,/,
O=C(NN1CCOCC1)c1cccc2ccccc12,.,.,21,.,.,.,
CC(C)NC(=O)c1ccc(OC2CSC2)cc1,.,.,.,.,/,/,
O=C(CNC(=S)N(Cc1ccccc1)Cc1cccnc1)NC1CCCC1,.,.,23,.,.,.,
Cc1cccc(NC(=S)NCCCN2CCOCC2)c1,.,.,19,.,.,.,
CCOc1ccccc1NC1=C(OC)C(=O)C(Nc2ccccc2OCC)=C(OC)C1=O,.,.,.,.,/,/,
COC(=O)c1ccc(CCc2cc(O)c(Br)cc2O)cc1,.,.,30,.,.,.,
COc1ccc2c(=O)cc(-c3cccnc3)oc2c1OC,.,.,20,.,.,.,
CCn1c(/C=C/Nc2ccccc2)[n+](CC)c2cc(Cl)c(Cl)cc21,.,.,.,.,/,/,
CCOC(=O)Cc1[nH]nc2c1C(C1C=CCCC1)C(C#N)=C(N)O2 (stereo not drawn),.,.,.,.,/,/,
SMILES,MsrA act,rCAG RNA binder,sPLA2-III inh,MsrA inh,sPLA2 confirm,BODIPY interf,others
CC(=O)Nc1ccccc1NC(=O)c1cccc2ccccc12,.,.,22,.,.,.,
O=C(NCc1ccc2c(c1)OCO2)Nc1ccc([N+](=O)[O-])cc1,.,.,.,.,/,/,
CCC(C)NC(=O)c1ccc(NC(=O)C2=C(C)OCCS2)cc1 (stereo not drawn),.,.,21,.,.,.,
Cc1ccccc1-n1nc(C(=O)c2cccs2)cc(-c2nc3ccccc3[nH]2)c1=N,.,.,23,.,.,7.4,
COc1cccc(-c2csc(NNC(=O)c3cccs3)n2)c1,.,.,23,.,45,7.3,
Cc1ccccc1OC1(C)CCN(Cc2ccc3ccccc3c2)C1 (stereo not drawn),.,.,.,.,/,/,
CC(=O)Nc1ccc(-c2csc(NNC(=O)c3ccccc3)n2)cc1,.,.,33,.,22,.,
O=C(O)c1ccc(/C=N/Nc2nc3ccccc3[nH]2)cc1,.,.,.,.,/,/,
O=C(N/N=C\c1ccccc1)c1cccc(C(=O)N/N=C\c2ccccc2)n1,.,.,.,.,/,/,
CC1CN(C(=O)C2CC2)C(C)CN1C(=O)C1CC1 (stereo not drawn),.,.,25,.,.,.,
Cc1c(C)n(Cc2ccccc2)c2ccc(C(=O)O)cc12,.,.,.,.,/,/,
